Test results as given in ChEMBL document CHEMBL1961873, “Compounds: GSK PKIS; Assays: Nanosyn kinase panel” (2012).

Legend:
[1] = biological target: Platelet-derived growth factor receptor beta (Homo sapiens) (UniProt P09619); details: at 1 µM;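 further: each value is a mean percent inhibition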
[2] = biological target: Tyrosine-protein kinase FRK (Homo sapiens) (UniProt P42685); details: at 0.1 µM
[3] = biological target: Tyrosine-protein kinase FRK (Homo sapiens) (UniProt P42685); details: at 1 µM
[4] = biological target: Protein-tyrosine kinase 2-beta (Homo sapiens) (UniProt Q14289); details: at 0.1 µM
[5] = biological target: Protein-tyrosine kinase 2-beta (Homo sapiens) (UniProt Q14289); details: at 1 µM
[6] = biological target: Proto-oncogene tyrosine-protein kinase receptor Ret (Homo sapiens) (UniProt P07949); details: at 0.1 µM
[7] = biological target: Proto-oncogene tyrosine-protein kinase receptor Ret (Homo sapiens) (UniProt P07949); details: at 1 µM
[8] = test system: Proto-oncogene tyrosine-protein kinase receptor Ret (Homo sapiens), P07949 [V804L]; details: at 0.1 µM
[9] = test system: Proto-oncogene tyrosine-protein kinase receptor Ret (Homo sapiens), P07949 [V804L]; details: at 1 µM
[10] = test system: Proto-oncogene tyrosine-protein kinase receptor Ret (Homo sapiens), P07949 [Y791F]; details: at 0.1 µM
[11] = test system: Proto-oncogene tyrosine-protein kinase receptor Ret (Homo sapiens), P07949 [Y791F]; details: at 1 µM
[12] = biological target: Macrophage-stimulating protein receptor (Homo sapiens) (UniProt Q04912); details: at 0.1 µM
[13] = biological target: Macrophage-stimulating protein receptor (Homo sapiens) (UniProt Q04912); details: at 1 µM
[14] = biological target: Proto-oncogene tyrosine-protein kinase ROS (Homo sapiens) (UniProt P08922); details: at 0.1 µM
[15] = biological target: Proto-oncogene tyrosine-protein kinase ROS (Homo sapiens) (UniProt P08922); details: at 1 µM
[16] = biological target: Proto-oncogene tyrosine-protein kinase Src (Homo sapiens) (UniProt P12931); details: at 0.1 µM
[17] = biological target: Proto-oncogene tyrosine-protein kinase Src (Homo sapiens) (UniProt P12931); details: at 1 µM
[18] = biological target: Tyrosine-protein kinase Srms (Homo sapiens) (UniProt Q9H3Y6); details: at 0.1 µM
[19] = biological target: Tyrosine-protein kinase Srms (Homo sapiens) (UniProt Q9H3Y6); details: at 1 µM
[20] = biological target: Tyrosine-protein kinase SYK (Homo sapiens) (UniProt P43405); details: at 0.1 µM;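 further: reported percentages are mean inhibition values for SYK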

Chain of Proto-oncogene tyrosine-protein kinase receptor Ret (Homo sapiens), P07949 [Y791F] (P07949 whole entry Y791F): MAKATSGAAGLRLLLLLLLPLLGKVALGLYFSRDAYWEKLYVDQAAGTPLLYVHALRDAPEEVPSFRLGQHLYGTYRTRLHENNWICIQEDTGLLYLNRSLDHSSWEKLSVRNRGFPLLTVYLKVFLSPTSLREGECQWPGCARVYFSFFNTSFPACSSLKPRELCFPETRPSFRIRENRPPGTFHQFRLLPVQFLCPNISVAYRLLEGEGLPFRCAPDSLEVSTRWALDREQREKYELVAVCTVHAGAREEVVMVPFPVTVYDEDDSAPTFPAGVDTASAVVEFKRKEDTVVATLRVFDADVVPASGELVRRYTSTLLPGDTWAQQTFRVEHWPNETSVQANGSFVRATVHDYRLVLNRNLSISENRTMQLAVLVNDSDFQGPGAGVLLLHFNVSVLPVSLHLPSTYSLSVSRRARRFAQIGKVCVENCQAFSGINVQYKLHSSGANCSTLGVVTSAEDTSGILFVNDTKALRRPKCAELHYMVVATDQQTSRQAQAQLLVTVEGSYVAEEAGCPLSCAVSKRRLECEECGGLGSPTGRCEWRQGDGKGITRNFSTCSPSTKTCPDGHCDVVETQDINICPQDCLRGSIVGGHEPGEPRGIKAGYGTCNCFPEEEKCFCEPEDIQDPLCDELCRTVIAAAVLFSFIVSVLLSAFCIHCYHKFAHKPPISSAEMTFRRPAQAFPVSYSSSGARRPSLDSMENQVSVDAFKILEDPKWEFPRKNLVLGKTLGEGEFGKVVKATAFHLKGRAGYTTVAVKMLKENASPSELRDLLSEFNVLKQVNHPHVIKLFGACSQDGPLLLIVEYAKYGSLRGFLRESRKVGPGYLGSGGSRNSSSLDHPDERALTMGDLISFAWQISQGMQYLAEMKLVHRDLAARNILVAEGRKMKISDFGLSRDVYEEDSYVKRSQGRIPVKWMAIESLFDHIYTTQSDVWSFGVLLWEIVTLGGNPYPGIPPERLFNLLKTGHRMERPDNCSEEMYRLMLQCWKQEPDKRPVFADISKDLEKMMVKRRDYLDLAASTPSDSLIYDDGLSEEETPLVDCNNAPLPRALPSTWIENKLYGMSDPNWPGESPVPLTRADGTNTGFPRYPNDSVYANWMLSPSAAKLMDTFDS
Chain of Protein-tyrosine kinase 2-beta (Homo sapiens) (Q14289 whole entry, looked up): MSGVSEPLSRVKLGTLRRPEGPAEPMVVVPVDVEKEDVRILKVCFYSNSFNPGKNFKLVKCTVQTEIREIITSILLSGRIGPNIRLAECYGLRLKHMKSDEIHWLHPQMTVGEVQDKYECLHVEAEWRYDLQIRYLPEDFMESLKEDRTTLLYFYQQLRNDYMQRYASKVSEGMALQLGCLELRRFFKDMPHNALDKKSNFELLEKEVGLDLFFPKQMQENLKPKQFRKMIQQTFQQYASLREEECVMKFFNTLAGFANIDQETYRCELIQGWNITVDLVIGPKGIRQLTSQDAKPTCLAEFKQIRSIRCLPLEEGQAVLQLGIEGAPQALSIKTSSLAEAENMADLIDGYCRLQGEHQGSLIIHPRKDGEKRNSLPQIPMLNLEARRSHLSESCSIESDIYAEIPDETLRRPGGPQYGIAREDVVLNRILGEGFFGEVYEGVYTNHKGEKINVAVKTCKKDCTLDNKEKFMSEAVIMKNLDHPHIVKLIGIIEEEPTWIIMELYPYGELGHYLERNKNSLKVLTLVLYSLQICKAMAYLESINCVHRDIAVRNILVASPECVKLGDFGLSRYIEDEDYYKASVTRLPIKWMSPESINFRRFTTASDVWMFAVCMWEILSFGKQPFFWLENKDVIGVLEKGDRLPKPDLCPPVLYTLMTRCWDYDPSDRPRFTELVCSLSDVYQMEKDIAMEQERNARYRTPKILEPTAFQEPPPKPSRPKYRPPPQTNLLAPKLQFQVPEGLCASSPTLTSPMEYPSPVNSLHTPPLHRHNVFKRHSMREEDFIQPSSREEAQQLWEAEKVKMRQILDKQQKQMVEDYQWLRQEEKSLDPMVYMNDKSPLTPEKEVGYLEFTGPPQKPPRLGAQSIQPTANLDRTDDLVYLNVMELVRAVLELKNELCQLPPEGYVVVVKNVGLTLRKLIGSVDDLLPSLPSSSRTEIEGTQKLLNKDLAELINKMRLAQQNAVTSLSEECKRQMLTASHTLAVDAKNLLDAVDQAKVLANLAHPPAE
Chain of Macrophage-stimulating protein receptor (Homo sapiens) (Q04912 25-304 limits assumed): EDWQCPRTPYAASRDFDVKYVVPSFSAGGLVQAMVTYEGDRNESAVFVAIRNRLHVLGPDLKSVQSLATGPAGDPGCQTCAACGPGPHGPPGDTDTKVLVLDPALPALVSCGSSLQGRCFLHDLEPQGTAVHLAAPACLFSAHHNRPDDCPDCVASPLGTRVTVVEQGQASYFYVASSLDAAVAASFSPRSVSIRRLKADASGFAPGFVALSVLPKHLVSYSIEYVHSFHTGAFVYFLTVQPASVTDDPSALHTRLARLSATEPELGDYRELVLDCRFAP
Chain of Macrophage-stimulating protein receptor (Homo sapiens) (Q04912 310-1400 limits assumed): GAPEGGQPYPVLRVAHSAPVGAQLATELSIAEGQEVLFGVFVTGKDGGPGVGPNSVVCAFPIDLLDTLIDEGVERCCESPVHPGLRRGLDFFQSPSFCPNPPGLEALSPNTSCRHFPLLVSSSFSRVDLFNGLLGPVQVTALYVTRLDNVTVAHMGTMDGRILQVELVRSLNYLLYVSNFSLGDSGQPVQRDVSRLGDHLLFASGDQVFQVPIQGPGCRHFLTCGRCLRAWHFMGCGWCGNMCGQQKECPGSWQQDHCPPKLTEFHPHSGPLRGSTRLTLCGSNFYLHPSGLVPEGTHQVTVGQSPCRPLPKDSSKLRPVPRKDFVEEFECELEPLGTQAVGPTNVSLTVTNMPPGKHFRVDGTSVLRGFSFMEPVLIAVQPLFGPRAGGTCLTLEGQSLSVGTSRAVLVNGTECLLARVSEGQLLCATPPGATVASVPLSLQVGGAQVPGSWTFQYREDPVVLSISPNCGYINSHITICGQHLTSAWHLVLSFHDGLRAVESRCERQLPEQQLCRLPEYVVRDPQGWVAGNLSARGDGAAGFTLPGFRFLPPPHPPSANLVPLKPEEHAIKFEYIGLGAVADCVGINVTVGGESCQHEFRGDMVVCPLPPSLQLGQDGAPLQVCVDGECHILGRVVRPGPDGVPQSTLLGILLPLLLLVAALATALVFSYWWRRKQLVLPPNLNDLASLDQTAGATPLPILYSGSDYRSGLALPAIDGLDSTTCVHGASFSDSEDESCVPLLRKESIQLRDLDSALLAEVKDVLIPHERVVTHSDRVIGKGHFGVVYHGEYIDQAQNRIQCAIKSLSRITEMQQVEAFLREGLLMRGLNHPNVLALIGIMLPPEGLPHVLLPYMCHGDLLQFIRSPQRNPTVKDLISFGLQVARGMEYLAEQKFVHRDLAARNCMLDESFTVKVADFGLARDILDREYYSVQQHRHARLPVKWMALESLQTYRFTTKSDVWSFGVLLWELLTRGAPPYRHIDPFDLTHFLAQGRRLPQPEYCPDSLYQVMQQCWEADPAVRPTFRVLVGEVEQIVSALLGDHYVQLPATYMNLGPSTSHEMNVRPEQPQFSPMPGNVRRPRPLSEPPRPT
Chain of Tyrosine-protein kinase Srms (Homo sapiens) (Q9H3Y6 whole entry): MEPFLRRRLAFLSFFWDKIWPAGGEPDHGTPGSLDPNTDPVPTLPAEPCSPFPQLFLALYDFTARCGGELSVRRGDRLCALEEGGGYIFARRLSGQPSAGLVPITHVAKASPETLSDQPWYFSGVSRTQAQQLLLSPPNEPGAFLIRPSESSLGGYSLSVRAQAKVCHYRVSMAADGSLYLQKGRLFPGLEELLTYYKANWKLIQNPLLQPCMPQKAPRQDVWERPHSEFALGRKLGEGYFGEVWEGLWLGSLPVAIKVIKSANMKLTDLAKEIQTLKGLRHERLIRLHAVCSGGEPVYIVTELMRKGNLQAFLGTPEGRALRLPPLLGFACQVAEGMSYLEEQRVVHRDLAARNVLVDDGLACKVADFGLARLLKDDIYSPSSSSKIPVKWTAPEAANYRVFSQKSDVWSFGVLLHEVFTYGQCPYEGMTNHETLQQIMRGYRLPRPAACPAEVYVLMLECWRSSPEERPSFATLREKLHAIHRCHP
Chain of Platelet-derived growth factor receptor beta (Homo sapiens) (P09619 whole entry): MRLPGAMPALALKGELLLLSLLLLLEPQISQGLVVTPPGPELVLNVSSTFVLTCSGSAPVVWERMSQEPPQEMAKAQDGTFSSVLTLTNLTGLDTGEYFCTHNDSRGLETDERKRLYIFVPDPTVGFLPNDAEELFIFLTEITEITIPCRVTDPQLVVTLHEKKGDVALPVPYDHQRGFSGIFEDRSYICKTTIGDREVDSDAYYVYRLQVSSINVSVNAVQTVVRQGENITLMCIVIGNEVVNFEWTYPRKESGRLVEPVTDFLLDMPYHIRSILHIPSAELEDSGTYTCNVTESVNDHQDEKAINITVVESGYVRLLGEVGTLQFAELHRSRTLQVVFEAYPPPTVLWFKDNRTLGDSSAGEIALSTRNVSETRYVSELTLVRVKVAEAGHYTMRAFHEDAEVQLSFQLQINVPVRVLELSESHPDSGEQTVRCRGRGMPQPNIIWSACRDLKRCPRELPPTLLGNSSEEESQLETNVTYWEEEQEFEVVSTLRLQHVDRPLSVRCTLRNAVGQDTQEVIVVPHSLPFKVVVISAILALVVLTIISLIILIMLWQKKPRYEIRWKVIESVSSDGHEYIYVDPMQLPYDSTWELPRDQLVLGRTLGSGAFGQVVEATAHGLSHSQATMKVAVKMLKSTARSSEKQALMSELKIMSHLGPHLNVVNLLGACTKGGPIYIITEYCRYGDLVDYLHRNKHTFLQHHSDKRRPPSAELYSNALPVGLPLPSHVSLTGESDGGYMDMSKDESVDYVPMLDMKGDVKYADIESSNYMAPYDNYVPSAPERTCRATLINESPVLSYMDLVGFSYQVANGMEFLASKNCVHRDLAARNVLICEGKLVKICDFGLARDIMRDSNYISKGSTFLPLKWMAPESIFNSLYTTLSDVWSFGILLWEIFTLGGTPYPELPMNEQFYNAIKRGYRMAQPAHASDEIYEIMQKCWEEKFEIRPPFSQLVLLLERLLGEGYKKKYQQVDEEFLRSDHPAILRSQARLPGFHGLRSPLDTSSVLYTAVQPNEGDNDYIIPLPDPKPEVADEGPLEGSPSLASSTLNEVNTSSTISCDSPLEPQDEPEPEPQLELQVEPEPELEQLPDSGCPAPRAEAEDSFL

SMILES	inhibition [1]	inhibition [2]	inhibition [3]	inhibition [4]	inhibition [5]	inhibition [6]	inhibition [7]	inhibition [8]	inhibition [9]	inhibition [10]	inhibition [11]	inhibition [12]	inhibition [13]	inhibition [14]	inhibition [15]	inhibition [16]	inhibition [17]	inhibition [18]	inhibition [19]	inhibition [20]
NS(=O)(=O)c1cccc(-c2ccc3c(NC(=O)C4CC4)n[nH]c3c2)c1	5.08%	0.47%	1.64%	-7.23%	5.72%	2.41%	1.62%	-0.14%	-1.66%	-2.8%	-2.02%	6.3%	3.46%	3.46%	5%	-4.15%	-1.21%	-0.76%	-1.91%	-1.3%
CCn1c(-c2nonc2N)nc2c(C#CC(C)(C)O)nc(CN3CCCC3)cc21	12.2%	0.91%	-0.12%	-0.18%	-7.23%	-0.08%	9.99%	0.92%	4.79%	5.91%	14.5%	27.6%	-5.13%	2.54%	3.85%	0.78%	0.68%	-1.37%	-0.75%	6.45%
COc1cc2ncn(-c3cc(O[C@@H](C)c4ccccc4Cl)c(C(N)=O)s3)c2cc1OC	68.2%	5.42%	4.28%	-0.4%	14%	33.6%	72.1%	8.18%	38.3%	32.5%	72%	-0.14%	2.55%	5.59%	29.1%	10.3%	30.1%	-3.6%	-1.13%	-2.93%
O=C(Nc1n[nH]c2nc(-c3ccco3)c(Br)cc12)C1CC1	6.81%	1.22%	4.35%	-1.24%	3.71%	6.36%	4.7%	4.14%	0.95%	4.67%	-2.51%	1.47%	4.05%	3.63%	3.03%	12.5%	14.2%	-2.24%	-0.3%	0.12%
N#Cc1c(NC(=O)c2cccc3ccccc23)sc2c1CCCC2	9.27%	2.64%	1.48%	2.95%	5.82%	5.35%	5.82%	3.1%	3.6%	5.18%	2.2%	1.52%	3.88%	3.2%	5.26%	12.3%	7.06%	-0.23%	-0.56%	-4.41%
NC(=O)c1ccc(-c2nc(-c3ccccn3)c(-c3ccc4c(c3)OCO4)[nH]2)cc1	7.47%	0.98%	-0.16%	1.97%	6.61%	6.29%	8.97%	4.67%	5.88%	6.95%	13.7%	-0.12%	-1.49%	2.07%	2.89%	3.87%	4.86%	2.17%	1.98%	0.63%
CNC(=O)c1cncc(/C=C/c2c(Cl)cccc2Cl)c1	17.8%	3.04%	11%	4.56%	7.83%	3.32%	12.3%	3.35%	10.2%	14.7%	14.9%	6.34%	-0.69%	11.1%	11.8%	14.3%	47.2%	1.5%	8.71%	1.45%
[O-][S+]1CCN(Cc2ccc(-c3ccc4ncnc(Nc5ccc(OCc6ccccc6)c(F)c5)c4c3)o2)CC1	3.24%	0.91%	1.11%	2.85%	-2.53%	6.29%	9.08%	8.58%	5.31%	1.94%	5.92%	2.75%	7.9%	3.51%	1.61%	5.28%	8.51%	-1.06%	-3.12%	-2.3%
